Laboratory results as given in PubChem BioAssay AID1776 (NMMLSC, 2009).
Out of some 190,000 compounds screened, about 490 (0.26%) were called active. No stated cut-off is given here; in the data, active means fluorescence above about 89; inactive means the rest. The sample as a whole holds a higher share of actives than the screen did.

test: green autofluorescence of compounds with GSH beads – biophysical, 488/530 nm, flow cytometry, artefact control, profiling panel (AID 1776); conditions: compound fluorescence 488/530 nm, at 10 µM, active compounds read high;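 further: glutathione beads carrying GST-tagged Bcl family fusion proteins plus one bare bead set; values are compound well signal with DMSO vehicle wells as background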

Fluorescence (KMESF), inactive:
Cc1c(Cl)cccc1NC(=O)CC1SC(=NCC2CCCO2)NC1=O (stereo unspecified) 20
OCCC#Cc1ccc(CN2CCN(Cc3ccsc3)C(CCO)C2)cc1 (stereo unspecified) 10
O=C(COc1ccc([N+](=O)[O-])cc1)Nc1ccc(N2CCCC2)cc1 9
CCc1cccc(CC)c1NC(=O)COc1ccccc1C(=O)c1cc(C#N)c(=O)n(C2CCCCC2)c1 18
Cc1cccc(N2Cc3ccccc3C2=NC(=O)c2ccc(Cl)nc2)c1 8
Cc1nc2ccccc2nc(=O)c1NNc1ccc([N+](=O)[O-])cc1 20
O=C(CSc1nnnn1-c1ccc(O)cc1)N1N=C(c2ccc3ccccc3c2)CC1c1ccccc1 (stereo unspecified) 16
CCC(C)c1ccc(NC(=S)NCc2ccccn2)cc1 (stereo unspecified) 13
O=C(/C=C\c1ccc2c(c1)OCO2)NC1(C(=O)Nc2ccc3c(c2)OCCO3)CCCCC1 7
CCCCC(NS(=O)(=O)c1ccc(C)cc1)C(=O)Oc1ccc2c3c(c(=O)oc2c1)CCC3 (stereo unspecified) 11
Cc1cc(SCC(=O)NCCN2C(=O)CSC2=O)nc2ccccc12 15
Cc1ccccc1OCC(O)CN1CCN(c2ccccn2)CC1 (stereo unspecified) 9
CC(C)N1CCC(=NNc2ccc([N+](=O)[O-])cc2S(=O)(=O)N2CCOCC2)CC1 18
O=C(c1cnn(-c2ccc(Cl)cc2)c1)c1ccccc1O 11
O=C1N/C(=C/c2cccs2)C(=O)N1Cc1ccc(F)cc1 18
O=C(CSc1nc2ccccc2[nH]1)Nc1nc(-c2ccccc2)c(-c2ccccc2)o1 12
COc1ccc(C(=O)NNc2cc(C)nc(NNC(=O)c3ccc(OC)cc3)n2)cc1 11
Cc1ccc2nc3n(c(=O)c2c1)CCC3 45
CCc1ccc(CN2C(=O)c3ccccc3C2C(=O)NCC2CCCO2)cc1 (stereo unspecified) 14
Cc1cccc(Oc2c([N+](=O)[O-])c(=O)n(C)c3ccccc23)c1 55
Cc1cccc(-n2cc(CN3CCN(C(=O)c4ncn[nH]4)CC3)c(-c3cccc(F)c3)n2)c1 12
CCOC(=O)CNc1nc(Cl)nc(Nc2ccccc2)n1 10
O=C(/C=C/c1ccc(F)cc1)NC(=S)NNC(=O)c1cccnc1 7
COCCNC(=O)C(c1ccc(C)o1)N(Cc1ccccc1)C(=O)Cn1nnc2ccccc21 (stereo unspecified) 21
COC(=O)Cc1c(O)ccn(Cc2cccc(C(F)(F)F)c2)c1=O 11
CC(C)(C)NC(=O)CN(C(=O)c1csnn1)c1ccccc1-c1ccccc1 14
COc1cc(-c2nnn(CC(=O)NCc3ccccc3)n2)cc(OC)c1OC 13
CC(C)C1C2=C(CC(C)(C)CC2=O)ON1c1ccccc1 (stereo unspecified) 52
COc1cc(NC(=O)c2cc([N+](=O)[O-])ccc2Br)ccc1NC(=O)c1ccco1 8
COc1ccc(S(=O)(=O)N2CN(CCc3ccc(OC)c(OC)c3)c3nc4ccccc4nc32)cc1 15
Cc1ccc(Cl)cc1NC(=O)C1CCN(S(C)(=O)=O)CC1 13
O=C(NCc1nnc(SCC(=O)N2CCCc3ccccc32)o1)c1ccccc1F 13
CN1CCC(OC(=O)COc2ccc(Cl)cc2Cl)CC1 13
O=C(COC(=O)c1ccc(Cl)nc1)NCc1cccs1 24
COc1cc(NC(=O)c2ccccc2NS(=O)(=O)c2ccc(Cl)s2)cc(OC)c1 9
O=C(NCc1cccs1)C(=O)NCC1OCCCN1S(=O)(=O)c1ccc(F)cc1 (stereo unspecified) 10
Cc1ccc(S(=O)(=O)NCCC(c2ccccc2)c2ccccc2)cc1C(=O)O 12
CCOC(=O)C1=C(C)NC(=O)NC1c1ccccc1 (stereo unspecified) 17
CC(C)CC(=O)NC(=S)Nc1ccc(F)cc1F 10
Cc1scc(C(=O)NNC(=S)NCC(C)C)c1C 5
COc1cccc(Cn2cnc3c([N+](=O)[O-])c(C)c(C)cc32)c1 19
CCOc1ccc(Br)cc1S(=O)(=O)N1CCC(C(=O)O)CC1 10
CCCCNC(=O)CSc1nc2ccc(NC(=O)CSc3nnc(N)s3)cc2s1 17
Cc1ccc(C(=O)NN(CCC#N)C2=NS(=O)(=O)c3ccccc32)cc1 20
O=c1c([N+](=O)[O-])cccn1Cc1ccc(F)cc1Cl 14
C/C(=N\NC(=O)NC1CCCCC1)c1ccc(OC(F)F)cc1OC(F)F 14
CCOc1cc(C(=O)OCC(=O)Nc2cccc(C)c2)ccc1OCC(=O)N1CCOCC1 16
Cc1cc(C)nc(NNC2=CC(=O)CC(C)(C)C2)n1 16
O=C(c1ccc(OC2CCN(C(=O)c3cccnc3)CC2)cc1)N1CCCCCC1 11
Cc1ccccc1CC1(CO)CCCN(Cc2ccc3c(c2)OCCO3)C1 (stereo unspecified) 18

Fluorescence (KMESF), active:
CC1(C)CC(=O)NC=C(c2ccccc2)C1 272
CCOC(=O)CSc1nccc(N(C)C)c1C#N 281
Cc1ncc(CC(=O)n2cc(C(=O)c3cc(Cl)ccc3O)cn2)s1 256
COc1ccccc1N(C(=O)Cn1nnc2ccccc21)C(C(=O)NCc1ccco1)c1ccc(C)o1 (stereo unspecified) 248
COc1ccccc1OCCC(=O)OCC(=O)NC(=O)NC(C)(C)C 260
Cc1ccc(-n2cc3ccc([N+](=O)[O-])cc3n2)cc1 104
